Source: PubChem BioAssay AID1159580 (chemical genetic matrix, 2015)
Several values for one entry are separate records, joined by “and”; a condition that tells them apart may be missing. Equal values may be shown once. In all, about 5,500 compounds went through this assay and about 2,000 (36%) were called active. Inconclusive results (about 18%) are left out. Cut-off read from the data, not from the text of the source: active = normalized growth mostly below about 0.91 (no sharp cut-off); inconclusive = no clear call, values can overlap the other calls; inactive = mostly above about 0.92. The list shows a part of the results.

Experiment: chemical genetic growth profiling, strain panel (AID 1159580);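 note: tested at 20 µM; growth read once vehicle control cultures reached saturation at 30 °C; 1 = growth at the plate median or of vehicle wells; lower values mean less growth of the strain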
Conditions: S. cerevisiae deletion strains, growth OD

Measured: normalized growth

C[C@@H]1O[C@@H](OC[C@H]2OC(Oc3c(-c4ccc(OCCO)c(OCCO)c4)oc4cc(OCCO)cc(O)c4c3=O)[C@H](O)[C@@H](O)[C@@H]2O)[C@H](O)[C@H](O)[C@H]1O (stereo not given in full)
inactive: locus YAL013W, strain DEP1, stronger effect = lower value 0.994 | locus YAL021C, strain ccr4, stronger effect = lower value 0.972 | locus YAL026C, strain drs2, stronger effect = lower value 0.973 | locus YAL030W, strain snc1, stronger effect = lower value 0.946 | locus YBL061C, strain skt5, stronger effect = lower value 0.974 | locus YBR009C, strain hhf1, stronger effect = lower value 0.981 | locus YBR021W, strain FUR4, stronger effect = lower value 1.02 | locus YBR023C, strain chs3, stronger effect = lower value 0.956 | locus YBR171W, strain sec66, stronger effect = lower value 0.945 | locus YBR229C, strain ROT2, stronger effect = lower value 0.961 | locus YBR231C, strain swc5, stronger effect = lower value 0.962 | locus YBR279W, strain paf1, stronger effect = lower value 0.967 | locus YCL011C, strain gbp2, stronger effect = lower value 0.952 | locus YCL016C, strain dcc1, stronger effect = lower value 0.984 | locus YCL029C, strain bik1, stronger effect = lower value 1.01 | locus YCL061C, strain MRC1, stronger effect = lower value 0.973 | locus YCL069W, strain vba3, stronger effect = lower value 0.966 | locus YCR088W, strain abp1, stronger effect = lower value 0.969 | locus YDL005C, strain med2, stronger effect = lower value 0.963 | locus YDL035C, strain GPR1, stronger effect = lower value 0.945 | locus YDL040C, strain nat1, stronger effect = lower value 0.972 | locus YDL074C, strain BRE1, stronger effect = lower value 1.01 | locus YDL101C, strain DUN1, stronger effect = lower value 0.979 | locus YDL185W, strain tfp1, stronger effect = lower value 0.973 | locus YDL192W, strain arf1, stronger effect = lower value 0.992 | locus YDR001C, strain nth1, stronger effect = lower value 0.943 | locus YDR069C, strain doa4, stronger effect = lower value 0.931 | locus YDR101C, strain arx1, stronger effect = lower value 1.04 | locus YDR137W, strain rgp1, stronger effect = lower value 0.938 | locus YDR159W, strain sac3, stronger effect = lower value 0.94 | locus YDR162C, strain NBP2, stronger effect = lower value 0.985 | locus YDR195W, strain ref2 0.892 | locus YDR297W, strain sur2, stronger effect = lower value 0.974 | locus YDR318W, strain mcm21, stronger effect = lower value 0.963 | locus YDR334W, strain swr1, stronger effect = lower value 0.916 | locus YDR335W, strain msn5, stronger effect = lower value 0.958 | locus YDR388W, stronger effect = lower value 0.994 | locus YDR392W, strain spt3, stronger effect = lower value 1.02 | locus YDR502C, strain sam2, stronger effect = lower value 0.995 | locus YEL003W, strain gim4, stronger effect = lower value 0.968 | locus YEL037C, strain rad23, stronger effect = lower value 0.955 | locus YEL061C, strain CIN8 (second series), stronger effect = lower value 0.947 | locus YEL061C, strain CIN8, stronger effect = lower value 0.997 | locus YER015W, strain faa2, stronger effect = lower value 0.984 | locus YER016W, strain bim1, stronger effect = lower value 0.96 | locus YER110C, stronger effect = lower value 0.978 | locus YER111C, strain swi4, stronger effect = lower value 0.963 | locus YER155C, strain BEM2 (second series), stronger effect = lower value 0.974 | locus YER155C, strain BEM2, stronger effect = lower value 1 | locus YER167W, strain BCK2, stronger effect = lower value 1.01 | locus YFR010W, strain ubp6, stronger effect = lower value 0.946 | locus YGL078C, strain dbp3, stronger effect = lower value 0.996 | locus YGL086W, strain mad1, stronger effect = lower value 1.03 | locus YGL167C, strain pmr1, stronger effect = lower value 0.933 | locus YGL173C, strain kem1, stronger effect = lower value 0.993 | locus YGL227W, strain vid30, stronger effect = lower value 0.938 | locus YGL240W, strain doc1, stronger effect = lower value 0.958 | locus YGL248W, strain PDE1, stronger effect = lower value 0.965 | locus YGL253W, strain hxk2, stronger effect = lower value 0.965 | locus YGR078C, strain PAC10, stronger effect = lower value 0.984 | locus YGR135W, strain pre9, stronger effect = lower value 0.97 | locus YGR252W, strain gcn5, stronger effect = lower value 0.947 | locus YHR013C, strain ard1, stronger effect = lower value 0.973 | locus YHR027C, strain rpn1, stronger effect = lower value 0.958 | locus YHR030C, strain SLT2, stronger effect = lower value 1 and 0.999 | locus YHR079C, strain IRE1 (second series), stronger effect = lower value 1 | locus YHR079C, strain IRE1, stronger effect = lower value 1.02 | locus YHR094C, strain hxt1, stronger effect = lower value 0.969 | locus YHR129C, strain ARP1, stronger effect = lower value 0.99 | locus YHR142W, strain chs7, stronger effect = lower value 0.958 | locus YHR200W, strain rpn10, stronger effect = lower value 0.983 | locus YIL066C, strain RNR3, stronger effect = lower value 0.972 | locus YIL073C, strain SPO22, stronger effect = lower value 0.969 | locus YIL125W, strain kgd1, stronger effect = lower value 0.991 | locus YIR030C, strain dcg1, stronger effect = lower value 0.993 | locus YJL092W, strain hpr5, stronger effect = lower value 0.967 | locus YJL095W, strain BCK1 (second series), stronger effect = lower value 0.967 | locus YJL095W, strain BCK1, stronger effect = lower value 0.972 and 1.01 | locus YJL115W, strain asf1, stronger effect = lower value 0.948 | locus YJL129C, strain trk1, stronger effect = lower value 0.954 | locus YJL134W, strain LCB3, stronger effect = lower value 0.99 | locus YJL154C, strain vps35, stronger effect = lower value 0.958 | locus YJL164C, strain tpk1, stronger effect = lower value 0.995 | locus YJL166W, strain qcr8, stronger effect = lower value 0.971 | locus YJL168C, strain set2, stronger effect = lower value 0.993 | locus YJL187C, strain SWE1 (second series), stronger effect = lower value 0.983 | locus YJR043C, strain POL32, stronger effect = lower value 0.972 | locus YJR066W, strain TOR1, stronger effect = lower value 0.941 | locus YJR075W, strain HOC1, stronger effect = lower value 0.983 | locus YKL009W, strain mrt4, stronger effect = lower value 0.978 | locus YKL068W, stronger effect = lower value 0.973 | locus YKL085W, strain MDH1 (second series), stronger effect = lower value 0.981 | locus YKL085W, strain MDH1, stronger effect = lower value 0.981 | locus YKL160W, strain elf1, stronger effect = lower value 0.986 | locus YKL190W, strain CNB1, stronger effect = lower value 0.992 | locus YKR001C, strain vps1, stronger effect = lower value 0.994 | locus YKR026C, strain gcn3, stronger effect = lower value 0.946 | locus YKR091W, strain srl3, stronger effect = lower value 0.974 | locus YLL001W, strain dnm1, stronger effect = lower value 0.963 | locus YLL026W, stronger effect = lower value 0.947 | locus YLL041C, strain sdh2, stronger effect = lower value 0.959 | locus YLR027C, strain aat2, stronger effect = lower value 0.964 | locus YLR039C, strain RIC1, stronger effect = lower value 1.07 | locus YLR058C, strain SHM2, stronger effect = lower value 0.978 | locus YLR102C, strain apc9, stronger effect = lower value 0.986 | locus YLR113W, strain HOG1, stronger effect = lower value 1.01 | locus YLR221C, strain rsa3, stronger effect = lower value 0.986 | locus YLR258W, strain gsy2, stronger effect = lower value 0.971 | locus YLR262C, strain YPT6 (second series), stronger effect = lower value 0.961 | locus YLR262C, strain YPT6, stronger effect = lower value 1.08 | locus YLR268W, strain sec22, stronger effect = lower value 1.03 | locus YLR320W, strain mms22, stronger effect = lower value 1.01 | locus YLR330W, strain CHS5, stronger effect = lower value 1 | locus YLR342W, strain FKS1 (second series), stronger effect = lower value 0.985 | locus YLR342W, strain FKS1, stronger effect = lower value 0.974 | locus YLR357W, strain rsc2, stronger effect = lower value 0.947 | locus YLR370C, strain arc18, stronger effect = lower value 0.954 | locus YLR371W, strain rom2, stronger effect = lower value 0.963 | locus YLR384C, strain iki3, stronger effect = lower value 0.962 | locus YLR418C, strain cdc73, stronger effect = lower value 0.959 | locus YML016C, strain PPZ1, stronger effect = lower value 0.996 | locus YML032C, strain rad52, stronger effect = lower value 0.952 | locus YML120C, strain ndi1, stronger effect = lower value 0.963 | locus YML124C, strain tub3, stronger effect = lower value 1.01 | locus YMR058W, strain fet3, stronger effect = lower value 0.959 | locus YMR078C, strain ctf18, stronger effect = lower value 0.988 | locus YMR125W, strain sto1, stronger effect = lower value 0.948 | locus YMR129W, stronger effect = lower value 0.972 | locus YMR205C, strain PFK2, stronger effect = lower value 0.977 | locus YMR223W, strain ubp8, stronger effect = lower value 0.985 | locus YMR231W, strain pep5, stronger effect = lower value 0.971 | locus YMR307W, strain GAS1, stronger effect = lower value 1.01 | locus YNL067W, strain RPL9B, stronger effect = lower value 0.978 | locus YNL071W, strain lat1, stronger effect = lower value 0.971 | locus YNL128W, strain TEP1, stronger effect = lower value 0.998 | locus YNL183C, strain NPR1, stronger effect = lower value 0.936 | locus YNL209W, strain ssb2, stronger effect = lower value 0.958 | locus YNL233W, strain BNI4, stronger effect = lower value 0.993 | locus YNL248C, strain rpa49, stronger effect = lower value 0.973 | locus YNL250W, strain rad50, stronger effect = lower value 0.984 | locus YNL271C, strain bni1, stronger effect = lower value 0.993 | locus YNL298W, strain CLA4, stronger effect = lower value 0.973 | locus YNL307C, strain MCK1, stronger effect = lower value 0.988 | locus YNL322C, strain KRE1 (second series), stronger effect = lower value 0.949 | locus YNR049C, strain mso1, stronger effect = lower value 0.965 | locus YNR052C, strain pop2, stronger effect = lower value 0.99 | locus YOL012C, strain htz1 1.9 | locus YOL147C, strain pex11, stronger effect = lower value 0.991 | locus YOR001W, strain rrp6, stronger effect = lower value 0.962 | locus YOR061W, strain CKA2, stronger effect = lower value 0.954 | locus YOR069W, strain VPS5, stronger effect = lower value 0.994 | locus YOR070C, strain gyp1, stronger effect = lower value 0.977 | locus YOR080W, strain dia2, stronger effect = lower value 0.943 | locus YOR083W, strain WHI5, stronger effect = lower value 0.987 | locus YOR106W, strain vam3, stronger effect = lower value 0.943 | locus YOR136W, strain idh2, stronger effect = lower value 0.984 | locus YOR144C, strain elg1, stronger effect = lower value 0.986 | locus YOR184W, strain ser1, stronger effect = lower value 0.987 | locus YOR231W, strain MKK1, stronger effect = lower value 1.03 | locus YOR265W, strain rbl2, stronger effect = lower value 0.963 | locus YOR270C, strain vph1, stronger effect = lower value 0.94 | locus YOR290C, strain snf2, stronger effect = lower value 0.972 | locus YOR316C, strain cot1, stronger effect = lower value 0.982 | locus YPL051W, strain arl3, stronger effect = lower value 0.956 | locus YPL055C, strain LGE1, stronger effect = lower value 0.994 | locus YPL078C, strain atp4, stronger effect = lower value 0.952 | locus YPL106C, strain sse1, stronger effect = lower value 0.925 | locus YPL240C, strain hsp82, stronger effect = lower value 0.972 | locus YPL241C, strain CIN2, stronger effect = lower value 1 | locus YPL256C, strain CLN2, stronger effect = lower value 1.01 | locus YPR119W, strain clb2, stronger effect = lower value 0.996 | locus YPR141C, strain kar3, stronger effect = lower value 0.974 | locus YPR163C, strain tif3, stronger effect = lower value 0.993 | locus YPR167C, strain met16, stronger effect = lower value 0.99 | strain wtn01, stronger effect = lower value 1.02
